# Experiments:
# Experiment in all cases: DAPPL (digital affinity profiling via proximity ligation, sequencing); 10 mM Tris-HCl pH 7.5, 50 mM NaCl, 1 mM DTT, 4% glycerol, room temperature, 30 min; GST-TFs on glutathione beads, 16-mer random dsDNA library, 0.1% formaldehyde crosslink after washing; high values mean tight binding
# FEV = molecular target: T1, FEV (Homo sapiens, UniProt Q99581 1-238); conditions: protein: recombinant; tags: N-terminal GST; dsDNA, one strand shown
# T1 sequence: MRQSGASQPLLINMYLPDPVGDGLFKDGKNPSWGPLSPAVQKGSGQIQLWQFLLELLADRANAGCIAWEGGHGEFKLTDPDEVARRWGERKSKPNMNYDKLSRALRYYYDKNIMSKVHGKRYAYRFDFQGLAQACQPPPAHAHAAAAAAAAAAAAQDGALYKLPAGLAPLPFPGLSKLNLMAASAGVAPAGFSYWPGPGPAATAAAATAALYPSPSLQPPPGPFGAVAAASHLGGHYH
# Method in brief: (§1)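 Yeast served to express human transcription factors as GST fusions, which were then captured on glutathione beads and labelled with DNA barcodes. Pooled with a tag-only sample, they were incubated with 200 nmole of a 16-mer random double-stranded DNA library for 30 min at room temperature in Tris/NaCl/DTT/glycerol buffer, washed, crosslinked with 0.1% formaldehyde, ligated by proximity, amplified by PCR and sequenced. Dividing each hexamer's read frequency for a factor by its frequency for the tag-only sample gives the binding signal.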
# ETV5 = ETV5 (Homo sapiens, UniProt P41161 1-510); conditions: protein: recombinant; tags: N-terminal GST; dsDNA, one strand shown
# Method in brief: as §1
# HSF1 = HSF1 (Homo sapiens, UniProt Q00613 1-529); conditions: protein: recombinant; tags: N-terminal GST; chain copies: 3; dsDNA, one strand shown
# Method in brief: as §1
# SPIC = molecular target: T2, SPIC (Homo sapiens, UniProt Q8N5J4 1-248); conditions: protein: recombinant; tags: N-terminal GST; dsDNA, one strand shown
# T2 sequence: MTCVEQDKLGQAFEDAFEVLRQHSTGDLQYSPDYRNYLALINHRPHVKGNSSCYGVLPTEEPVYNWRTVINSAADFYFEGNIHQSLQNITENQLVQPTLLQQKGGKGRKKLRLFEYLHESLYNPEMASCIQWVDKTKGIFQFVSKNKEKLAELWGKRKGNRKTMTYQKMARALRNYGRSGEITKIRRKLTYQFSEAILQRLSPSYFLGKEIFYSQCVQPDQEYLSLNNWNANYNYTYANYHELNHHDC
# Method in brief: as §1
# ELF4 = ELF4 (Homo sapiens, UniProt Q99607 1-663); conditions: protein: recombinant; tags: N-terminal GST; dsDNA, one strand shown
# Method in brief: as §1
# ELK4 = molecular target: T3, ELK4 (Homo sapiens, UniProt P28324-2 1-405); conditions: protein: recombinant; tags: N-terminal GST; dsDNA, one strand shown
# T3 sequence: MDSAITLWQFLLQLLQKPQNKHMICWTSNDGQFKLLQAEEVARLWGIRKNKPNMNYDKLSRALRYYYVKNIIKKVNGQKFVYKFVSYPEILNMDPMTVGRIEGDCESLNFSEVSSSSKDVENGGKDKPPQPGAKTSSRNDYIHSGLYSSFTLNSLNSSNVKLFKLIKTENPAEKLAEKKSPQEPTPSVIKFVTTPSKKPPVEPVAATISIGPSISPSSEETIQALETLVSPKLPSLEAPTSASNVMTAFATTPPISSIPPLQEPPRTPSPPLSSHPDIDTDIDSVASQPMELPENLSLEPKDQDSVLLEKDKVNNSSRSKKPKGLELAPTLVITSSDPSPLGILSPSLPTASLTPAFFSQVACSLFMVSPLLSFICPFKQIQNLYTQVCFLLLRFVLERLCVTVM
# Method in brief: as §1
# ETV2 = molecular target: T4, ETV2 (Homo sapiens, UniProt O00321 1-342); conditions: protein: recombinant; tags: N-terminal GST; dsDNA, one strand shown
# T4 sequence: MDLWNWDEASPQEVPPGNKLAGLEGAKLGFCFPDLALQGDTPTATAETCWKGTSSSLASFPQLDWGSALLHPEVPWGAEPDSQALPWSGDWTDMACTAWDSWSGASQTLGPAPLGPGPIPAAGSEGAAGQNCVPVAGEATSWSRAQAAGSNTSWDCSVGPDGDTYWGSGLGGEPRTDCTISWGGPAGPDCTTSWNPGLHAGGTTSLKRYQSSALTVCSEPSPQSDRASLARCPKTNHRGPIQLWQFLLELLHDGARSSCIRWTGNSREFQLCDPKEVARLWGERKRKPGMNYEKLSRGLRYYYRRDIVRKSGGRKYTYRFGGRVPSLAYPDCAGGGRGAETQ
# Method in brief: as §1
# ELF3 = molecular target: T5, ELF3 (Homo sapiens, UniProt P78545 1-371); conditions: protein: recombinant; tags: N-terminal GST; dsDNA, one strand shown
# T5 sequence: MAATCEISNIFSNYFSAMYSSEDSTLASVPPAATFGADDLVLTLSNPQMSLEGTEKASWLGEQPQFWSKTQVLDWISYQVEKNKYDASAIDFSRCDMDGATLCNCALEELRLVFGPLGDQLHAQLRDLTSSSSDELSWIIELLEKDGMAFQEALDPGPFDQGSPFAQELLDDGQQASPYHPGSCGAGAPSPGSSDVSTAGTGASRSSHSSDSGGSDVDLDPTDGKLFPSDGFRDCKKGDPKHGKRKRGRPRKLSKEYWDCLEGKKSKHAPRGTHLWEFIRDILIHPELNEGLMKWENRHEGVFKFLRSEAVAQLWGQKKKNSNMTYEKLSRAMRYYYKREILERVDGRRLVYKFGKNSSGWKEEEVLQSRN
# Method in brief: as §1
# CRX = CRX (Homo sapiens, UniProt O43186 1-299); conditions: protein: recombinant; tags: N-terminal GST; dsDNA, one strand shown
# Method in brief: as §1
# ETV1 = ETV1 (Homo sapiens, UniProt P50549 1-477); conditions: protein: recombinant; tags: N-terminal GST; dsDNA, one strand shown
# Method in brief: as §1
# HSF1, sequence (Q00613 whole entry): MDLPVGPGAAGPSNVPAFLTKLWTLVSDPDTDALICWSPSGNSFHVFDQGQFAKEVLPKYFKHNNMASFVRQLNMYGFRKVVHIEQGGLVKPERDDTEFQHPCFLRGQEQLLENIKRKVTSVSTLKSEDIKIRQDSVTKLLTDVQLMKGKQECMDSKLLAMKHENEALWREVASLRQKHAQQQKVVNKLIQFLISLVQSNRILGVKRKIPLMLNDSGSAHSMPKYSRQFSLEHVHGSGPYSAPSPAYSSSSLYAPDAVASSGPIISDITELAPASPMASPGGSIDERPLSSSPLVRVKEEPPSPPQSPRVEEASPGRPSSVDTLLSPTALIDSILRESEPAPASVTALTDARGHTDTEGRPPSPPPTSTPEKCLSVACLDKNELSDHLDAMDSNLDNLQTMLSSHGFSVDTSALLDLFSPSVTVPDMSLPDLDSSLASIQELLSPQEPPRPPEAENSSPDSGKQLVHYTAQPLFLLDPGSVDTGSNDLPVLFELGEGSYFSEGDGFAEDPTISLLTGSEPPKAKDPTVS
# ETV1, sequence (P50549 whole entry): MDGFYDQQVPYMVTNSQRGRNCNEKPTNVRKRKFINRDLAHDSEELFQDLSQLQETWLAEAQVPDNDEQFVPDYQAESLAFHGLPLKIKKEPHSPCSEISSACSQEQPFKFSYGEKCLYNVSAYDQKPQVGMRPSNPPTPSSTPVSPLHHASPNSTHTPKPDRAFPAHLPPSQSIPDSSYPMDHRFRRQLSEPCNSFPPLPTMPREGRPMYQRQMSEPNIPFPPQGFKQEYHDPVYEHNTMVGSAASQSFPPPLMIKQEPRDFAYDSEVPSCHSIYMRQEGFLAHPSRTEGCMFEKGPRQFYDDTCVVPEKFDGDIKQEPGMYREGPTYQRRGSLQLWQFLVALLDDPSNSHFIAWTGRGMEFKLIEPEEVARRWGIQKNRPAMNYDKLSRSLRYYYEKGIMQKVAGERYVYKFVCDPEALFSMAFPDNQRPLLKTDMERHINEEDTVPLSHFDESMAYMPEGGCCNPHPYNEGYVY
# ETV5, sequence (P41161 whole entry): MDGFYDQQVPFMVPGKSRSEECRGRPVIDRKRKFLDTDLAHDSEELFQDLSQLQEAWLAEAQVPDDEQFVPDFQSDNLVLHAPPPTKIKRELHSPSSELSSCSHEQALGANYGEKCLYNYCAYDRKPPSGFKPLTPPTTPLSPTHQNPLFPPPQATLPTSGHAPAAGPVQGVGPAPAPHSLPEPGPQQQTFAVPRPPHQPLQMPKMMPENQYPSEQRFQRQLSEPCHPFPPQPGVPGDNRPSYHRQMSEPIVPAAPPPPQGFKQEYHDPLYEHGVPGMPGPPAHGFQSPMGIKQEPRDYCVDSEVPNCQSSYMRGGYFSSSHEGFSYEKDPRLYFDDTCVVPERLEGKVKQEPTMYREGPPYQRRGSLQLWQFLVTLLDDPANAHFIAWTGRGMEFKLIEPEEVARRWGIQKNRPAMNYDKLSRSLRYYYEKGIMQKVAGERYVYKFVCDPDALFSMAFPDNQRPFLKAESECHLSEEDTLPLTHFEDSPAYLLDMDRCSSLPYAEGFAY
# ELF4, sequence (Q99607 whole entry): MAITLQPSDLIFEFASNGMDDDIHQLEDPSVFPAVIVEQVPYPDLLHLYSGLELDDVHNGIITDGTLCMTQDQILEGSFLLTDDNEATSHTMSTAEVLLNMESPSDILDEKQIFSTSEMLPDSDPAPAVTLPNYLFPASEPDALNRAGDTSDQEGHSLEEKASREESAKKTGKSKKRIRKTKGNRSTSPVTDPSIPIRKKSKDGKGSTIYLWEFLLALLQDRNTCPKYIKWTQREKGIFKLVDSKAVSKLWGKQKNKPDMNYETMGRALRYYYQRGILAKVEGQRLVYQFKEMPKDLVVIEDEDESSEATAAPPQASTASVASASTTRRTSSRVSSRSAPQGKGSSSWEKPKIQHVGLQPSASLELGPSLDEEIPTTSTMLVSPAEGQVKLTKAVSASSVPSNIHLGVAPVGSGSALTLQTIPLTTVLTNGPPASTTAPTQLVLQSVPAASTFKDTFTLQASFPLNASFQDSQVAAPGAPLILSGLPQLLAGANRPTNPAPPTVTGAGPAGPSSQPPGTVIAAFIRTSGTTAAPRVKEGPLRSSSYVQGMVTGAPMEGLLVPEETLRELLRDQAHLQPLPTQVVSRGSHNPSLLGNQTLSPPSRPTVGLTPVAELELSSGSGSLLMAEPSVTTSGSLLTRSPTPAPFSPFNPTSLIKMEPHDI
# CRX, sequence (O43186 whole entry): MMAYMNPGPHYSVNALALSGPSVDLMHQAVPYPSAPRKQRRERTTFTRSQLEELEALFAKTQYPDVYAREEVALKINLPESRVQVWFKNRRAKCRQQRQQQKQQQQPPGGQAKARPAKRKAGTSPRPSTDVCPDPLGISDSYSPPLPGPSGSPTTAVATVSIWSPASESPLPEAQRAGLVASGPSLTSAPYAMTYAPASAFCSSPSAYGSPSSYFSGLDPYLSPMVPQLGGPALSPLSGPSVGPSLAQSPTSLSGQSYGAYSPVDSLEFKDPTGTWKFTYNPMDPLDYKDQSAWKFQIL
sequence,measurement,setting,value
ATAACT,binding signal,FEV,"1.22 fold enrichment (6-mer frequency, TF over GST control)"
same,binding signal,ETV5,"1.29 fold enrichment (6-mer frequency, TF over GST control)"
same,binding signal,HSF1,"1.15 fold enrichment (6-mer frequency, TF over GST control)"
same,binding signal,SPIC,"1.28 fold enrichment (6-mer frequency, TF over GST control)"
same,binding signal,ELF4,"1.25 fold enrichment (6-mer frequency, TF over GST control)"
same,binding signal,ELK4,"1.22 fold enrichment (6-mer frequency, TF over GST control)"
same,binding signal,ETV2,"1.39 fold enrichment (6-mer frequency, TF over GST control)"
same,binding signal,ELF3,"1.24 fold enrichment (6-mer frequency, TF over GST control)"
same,binding signal,CRX,"1.29 fold enrichment (6-mer frequency, TF over GST control)"
same,binding signal,ETV1,"1.16 fold enrichment (6-mer frequency, TF over GST control)"
